# Measurements: PubChem BioAssay AID361 (National Center for Advancing Translational Sciences (NCATS), 2006)
# The campaign covered roughly 51,000 compounds. About 600 (1.2%) were called active. Roughly 2% stayed inconclusive and do not appear here. This excerpt belongs to a sample that is enriched for actives. A number with no mark means an inactive call. Cut-off read from the data, not from the text of the source: active = potency below about 11 µM; inconclusive = mostly about 12 µM to 25 µM; inactive = weaker than that;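 the screen sought inhibitors and activators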.
# Tested on: pyruvate kinase (Bacillus stearothermophilus)
# Test: Pyruvate Kinase
# Settings: purified pyruvate kinase, luminescence ATP production; ribose 5-phosphate activator present at AC10
# Protocol: Pyruvate kinase (partially purified from Bacillus stearothermophilus) was assayed for its ability to generate ATP from ADP using phosphoenolpyruvate (PEP) as a substrate. ATP generation was detected in a coupled reaction by luciferase-mediated luminescence, an ATP-dependent process. Pyruvate kinase substrates, PEP and ADP, were present in the assay at Km and […]-fold below Km respectively. The enzyme was assayed at an intermediate level of activity to screen for inhibitors and activators. In addition, ribose 5 phosphate, a positive modulator of pyruvate kinase, was included in the assay at AC10 in order to identify possible potentiators.
# NCGC Assay Protocol Summary:
# Three uL of substrate mix (final concentration, 50 mM imidazole pH 7.2, 50 mM KCl, 7 mM MgCl2, 2 mM PEP, 0.1 mM ADP, 0.7 nM ribose 5 phosphate, 0.01% Tween 20, 0.05% BSA) was dispensed into 1536 well plates. 23 nL of compound were delivered by a pin tool and 1 uL of enzyme mix (final concentration, 10 nM pyruvate kinase, 50 mM imidazole pH 7.2, 0.05% BSA) was added. After centrifugation at 1000 rpm for less than a minute, plates were incubated at room temperature for 2 hours. Three uL of detection and kinase stop mix (PKLight, Cambrex) was added, the plates centrifuged, and luminescence read by a ViewLux (Perkin Elmer) at 5 second exposure/plate. Data were normalized to the controls for AC100 stimulation (5 uM ribose 5 phosphate) and to AC100 inhibition (110 uM luteolin).
# Potency is the fitted concentration of half-maximal effect.
row,SMILES,Potency
1,COc1ccc(NC2CC(=O)N(C)C2=O)cc1 (stereo not given),> 25.6 µM
2,CC(C)c1nc(-c2ccccn2)no1,> 57 µM
3,COc1ccc(OC)c(NC(=O)CN2CCN(C(=O)c3ccco3)CC2)c1,> 57 µM
4,COc1ccc(-c2cc3ccc(OCc4nn[nH]n4)cc3oc2=O)cc1,5.08 µM (active)
5,CC(C(=O)Nc1ccccc1-c1ccccc1)N1CCOCC1 (stereo not given),> 57 µM
6,O=C(CN1CCN(C2CCCCC2)CC1)Nc1ccccc1N1CCCCC1,> 57 µM
7,Cc1ccc2nc(-c3ccc(SCC(=O)Nc4cc(C)on4)nc3)[nH]c2c1,2.74 µM (active)
8,CCC12CN3CC(CC)(CN(C1)C31C(=O)N(C)c3ccc(C)cc31)C2=O (stereo not given),> 57 µM
9,CCn1c(CNC(=O)c2ccc(OC)c(OC)c2)nnc1SCC(=O)Nc1ccccc1,> 57 µM
10,COc1cc(OC)cc(C(=O)Nc2ncc3c(n2)CC(C)(C)CC3=O)c1,> 57 µM
11,Cc1noc(C)c1C(=O)OCC(=O)/C=C1\N(C)c2ccccc2C1(C)C,> 57 µM
12,O=C(c1cccc2ccccc12)N1CCN(c2ccccc2F)CC1,26 µM
13,O=C(Nc1ccc(NC(=O)c2cccs2)cn1)c1ccco1,7.2 µM (active)
14,CC(C)OC(=O)C(C#N)c1nc2ccccc2nc1N1CCN(Cc2ccc3c(c2)OCO3)CC1 (stereo not given),> 25.6 µM
15,CCOC(=O)c1cc2c(n(-c3ccc(C)cc3)c1=O)CCCC2=O,> 57 µM
16,COc1c(F)c(F)c(-c2csc(N)n2)c(F)c1F,> 57 µM
17,Cc1ccc2c(C(=O)CN3CCCC3)c(C)[nH]c2c1,> 11.4 µM
18,CC1CCCN(C(=O)Cn2c(=O)oc3ccccc32)C1 (stereo not given),> 57 µM
19,O=c1[nH]c(=O)n(Cc2ccco2)c2c1C(C(F)(F)F)(C(F)(F)F)N=C(c1ccco1)N2,> 25.6 µM
20,Cc1cc(=O)oc(C)c1C(=O)Nc1cnc2ccccc2c1,> 57 µM
21,N#Cc1ccc(OCCN2C(=O)NC3(CCSC3)C2=O)cc1 (stereo not given),> 57 µM
22,CC1CCCCN1CC(=O)NCc1ccc2c(c1)OCO2 (stereo not given),> 57 µM
23,COc1cccc(N2CC(C(=O)Nc3c(C)cccc3C)CC2=O)c1 (stereo not given),> 57 µM
24,COc1ccc2oc(C)c(NC(C)=O)c2c1,> 57 µM

row,SMILES,Potency
1,O=C(Oc1ccc(-c2nc(-c3ccccn3)no2)cc1)c1ccccc1,6.85 µM (active)
2,CCCn1c(C(O)c2cc(OC)ccc2OC)nc2ccccc21 (stereo not given),> 57 µM
3,COc1ccc(S(=O)(=O)N(CCCN2CCCC2=O)Cc2cc3c(C)ccc(C)c3[nH]c2=O)cc1,> 57 µM
4,Cc1ccc(-c2c3c(=O)n(C)c(=O)n(C)c3cn2-c2ccccc2O)cc1,> 57 µM
5,COc1ccc(CNC(=O)c2c(C)cc(=O)oc2C)cc1OC,> 25.6 µM
6,COC(=O)c1ccc(Oc2nc(NC(C)C)nc(SC)n2)cc1,> 57 µM
7,CCOC(=O)c1sc2nc(CSCC(=O)OCc3ccc(C(=O)OC)o3)[nH]c(=O)c2c1C,> 57 µM
8,O=C(O)CCCC(=O)Nc1ccccc1-n1ccnc1,> 57 µM
9,COc1ccccc1CNCc1cccs1,> 57 µM
10,COC(=O)c1ccc2c(c1)S(=O)(=O)NC(=NCCCN1CCOCC1)S2,> 57 µM
11,Cc1cc(C)c2c(c1)cc(C)c1nnc(SCC(=O)Nc3cc(C)on3)n12,> 57 µM
12,CCOC(=O)C1CCN(C(=O)c2oc3ccc(S(=O)(=O)N4CCCCCC4)cc3c2C)CC1,> 57 µM
13,Cc1nc(SCC(=O)Nc2cc(C)on2)c2c(C)c(C)sc2n1,> 57 µM
14,COC(=O)c1sc(NC(=O)c2ccc(OC)cc2OC)nc1C,0.093 µM (active)
15,COc1cccc(NC(=O)c2ccccc2SC)c1,> 57 µM
16,Cc1ccc(C(=O)NCC2CCCO2)o1 (stereo not given),> 57 µM
17,COc1ccc(-c2nc(-c3ccccc3)no2)c(OC)c1,0.55 µM (active)
18,Cc1nc(NCc2ccccc2)c(C(N)=O)c2c1COC(C)(C)C2,> 25.6 µM
19,COc1ccc2nc(N3CCCC(O)C3)c(C#N)cc2c1 (stereo not given),41.4 µM
20,COc1ccccc1NC(=O)C1=C(C)NC2=C(C(=O)CCC2)C1c1ccc(C)o1 (stereo not given),> 57 µM
21,Cc1nn2c3cc(N4CCOCC4)ccc3nc2c2ccccc12,2.65 µM (active)
22,O=C1Nc2c(Br)cc(Br)cc2C1(O)N1CCOCC1 (stereo not given),8.12 µM (active)
23,CCCC(=O)N1CCc2[nH]c3ccccc3c2C1,> 25.6 µM
24,O=C(Nc1ccc(Cl)cn1)c1cnn2cccnc12,8.73 µM (active)

row,SMILES,Potency
1,O=C(CN1C(=O)C2C3C=CC(C3)C2C1=O)NCCc1ccccc1Cl (stereo not given),> 57 µM
2,COC(=O)c1ccccc1NC(=O)c1ccccc1NS(C)(=O)=O,> 57 µM
3,Cc1cc(C)c2c(n1)nn1c(N3CCOCC3)cc(C)nc21,> 57 µM
4,Cc1cc(C)nc(N2CCN(c3ncnc4c3oc3ccccc34)CC2)n1,> 57 µM
5,CCCCCCn1c(CN2CCCCC2)nc2c1c(=O)n(C)c(=O)n2C,> 57 µM
6,N#CCCN(CCC#N)c1nnc(-c2ccccc2)s1,> 25.6 µM
7,CCn1c(CSc2nncn2-c2ccc(OC)cc2)nc2cc(S(=O)(=O)N(C)C)ccc21,> 57 µM
8,CCOc1cc(-c2nc3cc(C)ccn3c2NCC2CCCO2)ccc1O (stereo not given),> 57 µM
9,Cc1cccc(-c2noc(-c3ccc(F)cc3)n2)c1,10.4 µM (active)
10,Cc1c(C(=O)CN2CCOCC2)[nH]c2ccccc12,> 57 µM
11,CCC(CC)C(=O)Nc1cc(C(=O)OC)cc(C(=O)OC)c1,> 57 µM
12,COc1ccc(CCNC(=O)CN2CCC(n3nnc4cc(F)ccc43)CC2)cc1OC,> 57 µM
13,COc1ccc(CCN2C(=O)c3[nH]nc(-c4ccccc4O)c3C2c2ccc(C)cc2)cc1OC (stereo not given),> 57 µM
14,COC(=O)CNC(=O)c1ccc2c(c1)S(=O)(=O)c1ccccc1C2=O,> 57 µM
15,O=C(OC1CCOC1=O)c1ccc(-c2nc3ccccc3s2)s1 (stereo not given),4.84 µM (active)
16,Cc1cc(C)c2nc(SCCC#N)nc(C)c2c1,48.9 µM
17,CCN1CCN(C(=O)c2ccccc2N(C)S(=O)(=O)c2ccc(C)cc2)CC1,> 57 µM
18,Cc1ccccc1-n1c(SCC(=O)NCc2cccs2)nnc1-c1ccncc1,> 57 µM
19,COC(=O)c1ccc2c(=O)n(CC3CCCO3)c(=S)[nH]c2c1 (stereo not given),> 57 µM
20,C=CCN(CC=C)C(=O)CN1C(=O)c2ccccc2C1=O,> 57 µM
21,CCc1ccc2oc(-c3ccc(N)cc3)nc2c1,2.06 µM (active)
22,O=C(CN1CCN(C(=O)c2cccc(F)c2)CC1)Nc1ccccc1F,> 57 µM
23,O=C(NCc1ccccc1)C1C(=O)N(Cc2ccccc2)C(=O)C1C1(O)CCCC1 (stereo not given),> 25.6 µM
24,CC(C)(O)C#Cc1ccc(C(=O)N2CCC(C(N)=O)(N3CCCCC3)CC2)cc1,> 57 µM

row,SMILES,Potency
1,CCN(CC)C(=O)CSc1nnc(-c2ccc(S(=O)(=O)NCc3ccccc3Cl)cc2)o1,> 57 µM
2,N#Cc1c2c(c(-c3ccccc3)[nH]c1=O)CCCC2,> 25.6 µM
3,O=C(Nc1ncccn1)c1cccs1,> 57 µM
4,O=C(Nc1ccc(Oc2ccccc2)cc1)c1ccco1,51.8 µM
5,CCN(Cc1cc2cc(C)ccc2[nH]c1=O)S(=O)(=O)c1ccccc1,> 57 µM
6,O=C(O)c1ccc(NC(=O)c2cccs2)cc1,> 57 µM
7,Cc1nnc(SCC(N)=O)n1CC1CCCO1 (stereo not given),> 57 µM
8,CCCCNc1nc2ccccc2nc1NS(=O)(=O)c1cccs1,> 57 µM
9,O=C(Nn1cc(C(=O)N2CCN(c3ccccc3F)CC2)c2ccccc2c1=O)c1cnccn1,> 57 µM
10,O=C(CC1Nc2ccccc2NC1=O)Nc1ccccc1 (stereo not given),> 11.4 µM
11,O=C1CCC(C(=O)Nc2ccc(OC(F)F)cc2)N1 (stereo not given),> 57 µM
12,CCCCOc1ccc(C(C)(O)CCN2CCOCC2)cc1 (stereo not given),> 57 µM
13,Fc1ccc(-c2nnc3sc(-c4ccc5c(c4)OCO5)nn23)cc1,> 57 µM
14,CCCc1nnc(NC(=O)c2cc(OC)cc(OC)c2)s1,> 57 µM
15,CCOC(=O)N1CCC(NC(=O)c2ccc3nc(N4CCOCC4)sc3c2)CC1,> 57 µM
16,Cn1nnnc1SCc1cc(=O)[nH]c2ccccc12,> 57 µM
17,CCc1nnc(NC(=O)c2nc3nccc(C)n3n2)s1,> 57 µM
18,CC(C)OC(=O)c1cc(NC(=O)C2C3CCC(O3)C2C(=O)O)cc(C(=O)OC(C)C)c1 (stereo not given),6.13 µM (active)
19,Cc1cc(C(F)(F)F)c(C#N)c(SCC(=O)NC2CC2)n1,> 25.6 µM
20,CCCCC(CC)C(=O)Nc1ccc(Cl)cn1 (stereo not given),> 57 µM
21,Cn1c(=O)c(=O)n(C)c2cc(S(=O)(=O)NCCc3ccccc3)ccc21,> 57 µM
22,FC(F)(F)c1nnc2sc(-c3ccco3)nn12,> 57 µM
23,COc1ccc(-c2cc3n(n2)CCc2nc4ccccc4n2-3)cc1,1.66 µM (active)
